Results reported in PubChem BioAssay (Tox21).
Inconclusive results are not listed. Active and inactive are the calls of the source. Calls follow the shape of the dose curve; as a rule, active = well fitted inhibition curve with a large enough effect in the repeat runs; inconclusive = weak or mixed curves; inactive = no such curve, though single readings can be large or run the other way.

What follows are compounds tested against Cytochrome P450 2C19 (Homo sapiens) (UniProt P33261) (assay: Cytochrome P450 Family 2 Subfamily C Member 19 (CYP2C19) small molecule antagonists: luciferase reporter qHTS assay (AID 1671197; also: nearly all actives have a fitted effect of over 65% in size)). Settings: P450-Glo CYP2C19 enzyme, luciferin luminescence, 1 h; series mostly up to 115 µM; activity change, negative = inhibition: at the top concentration.
Chain of Cytochrome P450 2C19 (Homo sapiens) (P33261 whole entry, looked up): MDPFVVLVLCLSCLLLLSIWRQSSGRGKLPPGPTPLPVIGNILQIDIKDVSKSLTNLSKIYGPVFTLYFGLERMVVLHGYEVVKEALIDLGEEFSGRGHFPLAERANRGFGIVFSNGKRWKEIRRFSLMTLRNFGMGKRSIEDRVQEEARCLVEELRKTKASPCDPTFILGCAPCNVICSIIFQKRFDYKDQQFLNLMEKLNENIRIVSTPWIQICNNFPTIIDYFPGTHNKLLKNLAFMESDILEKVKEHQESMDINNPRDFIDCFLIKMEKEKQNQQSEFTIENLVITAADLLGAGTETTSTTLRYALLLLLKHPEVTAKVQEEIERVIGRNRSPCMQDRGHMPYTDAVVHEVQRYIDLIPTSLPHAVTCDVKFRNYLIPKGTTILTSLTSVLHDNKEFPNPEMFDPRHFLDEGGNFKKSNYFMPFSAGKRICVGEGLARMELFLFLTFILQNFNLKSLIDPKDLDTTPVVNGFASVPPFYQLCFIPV
Excerpt: National Center for Advancing Translational Sciences [NCATS]
U.S. Environmental Protection Agency [EPA]
National Institutes of Environmental Health Sciences [NIEHS]
National Toxicology Program [NTP]
U.S. Food and Drug Administration [FDA]
Cytochrome P450 (CYP) enzymes are membrane-bound hemeproteins that play a key role in metabolism of drugs and xenobiotics. Evaluation of the effect of chemicals on CYP isozymes is useful to minimize the adverse drug reactions and toxicities in drug development process. Tox21 chemicals were tested for their effect on CYP enzyme activities by using P450-Glo (TM) screening systems (Promega Corporation, Madison, WI). These systems provide a luminescent method containing proluciferin substrates and are converted to luciferin products by CYP isozymes. The luciferin products formed are detected with a luciferin detection reagent, and the amount of light produced is proportional to CYP activity. P450-Glo (TM) CYP2C19 screening system (Catalog. No. V9880) was used to detect the compounds that interfere in CYP2C19 activity. The positive control compound used for CYP2C19 assay is ketoconazole (Sigma-Aldrich, St. Louis, MO).
Tox21 Assay Protocol Summary:
Two ul of enzyme-substrate mix was dispensed into medium binding white/solid 1536-well plates (Greiner Bio-One North America Inc., Monroe, NC) using a BioRaptr Flying Reagent Dispenser (FRD, Beckman Coulter, Brea, CA). Compounds dissolved in DMSO and positive control (ketoconazole) were transferred to the assay plates at 23 nl using a Pintool station (Wako, San Diego, CA). The assay plates were incubated at room temperature for 10 min. Then 2 ul of NADPH regeneration solution was added to each well of the assay plates using an FRD and incubated at 37C for 1 h. The reaction was stopped by adding 4 ul of detection reagent using an FRD and after 20 min incubation at room temperature the luminescence signal was measured using a ViewLux plate reader (Perkin Elmer, Shelton, CT). Data were expressed as relative luminescence units.
% is scaled to controls: 0 for no effect and ±100 for the full control effect; potency is read from the fitted curve at half-maximal effect.

SMILES | activity change, negative = inhibition | Potency
O=C(O)Cc1sc(-c2ccccc2)nc1-c1ccc(Cl)cc1 | 19.5% [at 52.9 µM] (inactive) | 
COc1cc(C(C)(C)C)c(O)c(C(C)(C)C)c1 |  | 35.6 µM (active)
CC(C)c1ccccc1C(C)C |  | 39.9 µM (active)
Oc1ccc(Cc2ccccc2)cc1 |  | 20.8 µM (active)
Cc1ncsc1CCO | 6.6% (inactive) | 
C=C(C)C(=O)OCCN(C)C |  | 36 µM (active)
O=C(C(=O)c1ccc(Br)cc1)c1ccc(Br)cc1 |  | 0.352 µM (active)
Cc1cccc(Oc2ccccc2)c1 |  | 69.2 µM (active)
CC(O)C1CCCCC1 (stereo not given) | -14.9% (inactive) | 
O=C1Nc2cc(Cl)ccc2Oc2ccccc21 |  | 15.5 µM (active)
CC(=O)N(O)CCCCCNC(=O)CCC(=O)N(O)CCCCCNC(=O)CCC(=O)N(O)CCCCCN | -1.56% [at 52.9 µM] (inactive) | 
CC[C@H](C)[C@@H](C(=O)O)n1sc2ccccc2c1=O | -53% (inactive) | 
CC(C)(C)c1cc(CO)cc(C(C)(C)C)c1O |  | 25.7 µM (active)
SC1CCCC1 | 17.4% (inactive) | 
CCCC(C)C |  | 71.7 µM (active)
CC(=O)CC(=O)c1ccccc1 |  | 31.9 µM (active)
CCCCc1cc2ccccc2c(OCCN(C)C)n1 | -19.8% [at 52.9 µM] (inactive) | 
CC(=O)[C@@]1(O)CC[C@H]2[C@@H]3C[C@H](C)C4=CC(=O)CC[C@]4(C)[C@H]3CC[C@@]21C |  | 1.95 µM (active)
Cc1cccc(OCCOc2cccc(C)c2)c1 |  | 3.77 µM (active)
C=C(C)C(=O)OCCOc1ccccc1 |  | 31.7 µM (active)

SMILES | activity change, negative = inhibition | Potency
Cc1ccccc1N=Nc1ccc(N=Nc2c(O)ccc3ccccc23)c(C)c1 |  | 34.7 µM (active)
C[C@@H](C1=C(CCN(C)C)Cc2ccccc21)c1ccccn1 | -8.91% [at 52.9 µM] (inactive) | 
CCCCOC(=O)c1ccccc1C(=O)OCC(CC)CCCC (stereo not given) |  | 6.33 µM (active)
O=C(O)Cn1c(C(=O)Nc2nc(-c3ccccc3Cl)cs2)cc2ccccc21 | 6.37% [at 52.9 µM] (inactive) | 
C1=Cc2ccccc2C1 |  | 39.9 µM (active)
CCOc1cc(OCC)c(C(=O)CCC(=O)O)cc1OCC | 2.69% [at 52.9 µM] (inactive) | 
N#CCCNCCC#N | -15.5% (inactive) | 
CCCCCCCCC(CO)CCCCCC (stereo not given) |  | 31.7 µM (active)
CC(C)CC=O |  | 35.6 µM (active)
CCCCCCCCCCCCCCCBr | -14.5% [at 52.9 µM] (inactive) | 
CN(C)CC[C@@H](c1ccc(Br)cc1)c1ccccn1 | 11.2% [at 52.9 µM] (inactive) | 
COCCO | -9.47% (inactive) | 
CCCCOC(O)CC (stereo not given) | 12.3% (inactive) | 
CC(C)(C)C(=O)OCOP(=O)(COCCn1cnc2c(N)ncnc21)OCOC(=O)C(C)(C)C | -0.469% [at 52.9 µM] (inactive) | 
CCCCCOC(=O)COc1cc(N2C(=O)C3=C(CCCC3)C2=O)c(F)cc1Cl |  | 25.2 µM (active)
O=C(O)C(c1ccc(Cl)cc1)c1ccc(Cl)cc1 |  | 28.3 µM (active)
O=C(CCN1CCN2CCCC2C1)N1c2ccccc2Sc2ccc(Cl)cc21 (stereo not given) | -4.46% [at 23.6 µM] (inactive) | 
c1ccc(OCc2ccc(CCCN3CCOCC3)cc2)cc1 |  | 38.9 µM (active)
CCN(CC)CCc1nc(-c2ccccc2)no1 | 11.6% [at 52.9 µM] (inactive) | 
CC(C)(C)C1CCCCC1O (stereo not given) | 32.6% (inactive) | 
